# From PubChem BioAssay
# Results filed as inconclusive are left out. Activity calls are given as the source filed them.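 The calls were made as follows, unless noted: active = normalized viability below 100% at a tested concentration; inactive = the rest.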
# Tests used:
# [1] = growth inhibition of DIPG glioma cells, dose response, cell-based, SU-DIPG-XVII, MIPE5.0, CellTiter-Glo, qHTS (AID 1347060; cut-off not given, nearly all actives have AC50 up to about 26 µM;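 also: cells exposed to compound for 48 hours before viability readout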); settings: SU-DIPG-XVII viability, CellTiter-Glo ATP luminescence
# [2] = growth inhibition of DIPG glioma cells, dose response, cell-based, JHH-DIPG-1, MIPE4.0, CellTiter-Glo, qHTS (AID 1347062; cut-off not given, nearly all actives have AC50 up to about 27 µM;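 also: cells exposed to compound for two days before readout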); settings: JHH-DIPG-1 viability, CellTiter-Glo ATP luminescence
# [3] = growth inhibition of DIPG glioma cells, dose response, cell-based, SU-DIPG-IV, MIPE4.0, CellTiter-Glo, qHTS (AID 1347063; cut-off not given, nearly all actives have AC50 up to about 30 µM;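 also: compound exposure lasted 48 hours before the viability readout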); settings: SU-DIPG-IV viability, CellTiter-Glo ATP luminescence
# [4] = viability loss in pontine glioma line – cell-based, SU-DIPG-XXV, MIPE5.0, CellTiter-Glo, qHTS, dose response (AID 1347065; cut-off not given, nearly all actives have AC50 up to about 26 µM;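 also: cells exposed to compound for 48 hours before ATP readout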); settings: CellTiter-Glo ATP luminescence
# [5] = sensitizers of A549 cells to miR-34 induction, primary screen, imaging, A549 dox-inducible miR-34, nuclei and caspase counts (AID 1347080;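 active = compounds whose cell count with miR-34 switched on is under 0.7 times the count with it off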); settings: A549 miR-34 inducible, Hoechst nuclei count, 48 h
# [6] = survival rescue of mitochondrial mutant cells in low glucose, primary screen, MELAS cybrids, Rieske KO mouse fibroblasts, CellTiter-Glo (AID 1508586;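 active = mean z-score across replicates of 1.96 or higher in either the MELAS or the Rieske mutant cell line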;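 also: z relative to plate mean and SD of compound and empty wells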)
# [7] = LFS_MB_P medulloblastoma growth inhibition, cell-based, chromothripsis tumors, cisplatin or BGB combos (AID 1671449; in the data active = inhibition above about 80%;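 also: cells exposed for 96 hours; 0% = vehicle DMSO and 100% = killing by high DMSO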); settings: LFS_MB_P medulloblastoma cells
# [8] = HDN33 neuroblastoma growth inhibition, cell-based, chromothripsis tumors, cisplatin or BGB combos (AID 1671450; in the data active = inhibition above about 80%;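 also: cells exposed to compound for four days; 0% = vehicle DMSO and 100% = cell killing by high DMSO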); settings: HDN33 neuroblastoma cells, stronger effect = higher value
# [9] = ICB984 medulloblastoma cell growth inhibition, synergistic combos for chromothripsis tumors, cisplatin or BGB combos (AID 1671451; call rule not given here;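 also: cells exposed for 96 hours before readout; 0% = vehicle DMSO and 100% = killing by high DMSO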); settings: ICB984 medulloblastoma cells, drug combinations, stronger effect = higher value
# [10] = HTB85 osteosarcoma cell growth inhibition, synergistic combos for chromothripsis tumors, BGB or cisplatin IC20 combos (AID 1671453; in the data active = inhibition above about 80%;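 also: cells exposed for 96 hours before readout; 0% = vehicle DMSO and 100% = high DMSO killing control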); settings: HTB85 osteosarcoma cells, drug combinations, stronger effect = higher value
# [11] = MDA-MB-436 breast carcinoma cell growth inhibition, synergistic combos for chromothripsis tumors, BGB or cisplatin combos (AID 1671458; call rule not given here;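 also: cells exposed for 96 hours; 0% = vehicle DMSO and 100% = killing by high DMSO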); settings: MDA-MB-436 breast carcinoma growth inhibition, drug combinations, stronger effect = higher value
# [12] = growth inhibition of BT084 medulloblastoma cells, cell-based, ICGC_MB145, cisplatin and BGB IC40 combos (AID 1671461; in the data active = inhibition above about 80%;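 also: cells exposed to drugs for 96 hours; 0% = vehicle DMSO and 100% = high DMSO full killing control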); settings: drug combinations, stronger effect = higher value
# [13] = growth inhibition of RCMB18 medulloblastoma cells, cell-based, cisplatin and BGB IC40 combos (AID 1671462; in the data active = inhibition above about 80%;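 also: cells exposed to compound for four days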); settings: stronger effect = higher value
# [14] = SU-DIPG-XXV glioma cell viability, MIPE5.0 library, qHTS (AID 1347068; cut-off not given, nearly all actives have IC50 up to about 30 µM;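 also: cells exposed to compound for 48 hours before viability readout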)
# [15] = SU-DIPG-VI glioma cell viability, MIPE4.0 library, CellTiter-Glo luminescence, qHTS (AID 1347066; cut-off not given, nearly all actives have AC50 up to about 30 µM;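 also: cells exposed to compound for 48 hours before readout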); settings: CellTiter-Glo ATP luminescence
# [16] = JHH-DIPG-1 glioma cell viability, MIPE5.0 library, CellTiter-Glo luminescence, qHTS (AID 1347067; cut-off not given, nearly all actives have AC50 up to about 26 µM;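 also: cells exposed to compound for 48 hours before readout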); settings: JHH-DIPG-1 glioma viability, CellTiter-Glo ATP luminescence
# [17] = modifiers of HSF1 nuclear foci, imaging, Selleck Cancer Library (AID 1347162; in the data active = plate-normalised HSF1 focus index below about 0.46); settings: human cells, at 10 µM; SSMD: measured here: HSF1 foci SSMD mean; cell count: measured here: cell number; plate-normalised HSF1 focus index: stronger effect = lower value
# [18] = ovarian cancer cell viability with rucaparib, profiling panel, oncology-focused library, rucaparib conditional (AID 1508598); settings: patient-derived ovarian cancer cells, CellTiter-Glo viability, 144 h, stronger effect = lower value
# [19] = stronger effect = lower value, cell number ratio, induced over uninduced
# [20] = measured here: relative caspase fold change +Dox/-Dox
# [21] = measured here: total cells with miR-34 induction, stronger effect = lower value
# [22] = measured here: total cells without miR-34 induction
# [23] = MELAS cybrid survival, CellTiter-Glo 48 h, stronger effect = higher value
# [24] = Rieske KO mouse fibroblast survival, CellTiter-Glo 72 h
smiles,measurement,setting,value
CN(C)CCN1C(=O)c2cccc3cc(N)cc(c23)C1=O,AC50,[1],20.9 µM (active)
same,AC50,[2],23.5 µM (active)
same,AC50,[3],18.7 µM (active)
same,AC50,[4],18.6 µM (active)
same,fold change,[5]; [19],1.2 (inactive)
same,fold change,[5]; [20],0.74
same,cell count,[5]; [21],1750
same,cell count,[5]; [22],1460
same,z-score,[6]; [23],-0.14 (inactive)
same,z-score,[6]; [24],-0.182
same,inhibition,"[7]; at 0.5 µM, stronger effect = higher value",-4.37% (inactive)
same,inhibition,"[7]; measured here: combination with BGB IC20, at 0.005 µM",-27.8%
same,inhibition,"[7]; measured here: combination with BGB IC40, at 0.005 µM",-17.6%
same,inhibition,"[7]; measured here: combination with BGB IC40, at 0.05 µM",-30.5%
same,inhibition,"[7]; measured here: combination with cisplatin, at 0.5 µM, stronger effect = higher value",-36.3%
same,inhibition,"[7]; measured here: combination with cisplatin, at 5 µM, stronger effect = higher value",4.24%
same,inhibition,"[8]; BGB combo, at 5 µM",41.4%
same,inhibition,[8]; at 0.5 µM,-23.5% (inactive)
same,inhibition,"[8]; cisplatin combo, at 5 µM",48.1%
same,inhibition,"[8]; measured here: with BGB IC20 combination, at 0.5 µM",-27.7%
same,inhibition,"[8]; measured here: with cisplatin IC20 combination, at 0.5 µM",-18.1%
same,inhibition,"[8]; single agent, at 5 µM",62.5%
same,inhibition,"[9]; BGB IC20 combo, at 0.005 µM",-11.5%
same,inhibition,"[9]; BGB IC40 combo, at 0.005 µM",-22.2%
same,inhibition,"[9]; BGB IC40 combo, at 0.05 µM",-11.5%
same,inhibition,[9]; at 0.5 µM,-22.6% (inactive)
same,inhibition,"[9]; cisplatin combo, at 0.05 µM",-15.5%
same,inhibition,"[9]; cisplatin combo, at 0.5 µM",-16.6%
same,inhibition,"[9]; cisplatin combo, at 5 µM",-25.7%
same,inhibition,"[9]; measured here: 5 uM single agent, at 5 µM",-8.29%
same,inhibition,[10]; at 0.5 µM,-12.9% (inactive)
same,inhibition,"[10]; measured here: with BGB IC20, at 0.5 µM",-26.5%
same,inhibition,"[10]; measured here: with BGB IC20, at 5 µM",10.3%
same,inhibition,"[10]; measured here: with cisplatin IC20, at 0.5 µM",-16.4%
same,inhibition,"[10]; measured here: with cisplatin IC20, at 5 µM",6%
same,inhibition,"[10]; single agent, at 5 µM",33.7%
same,inhibition,[11]; at 0.5 µM,-8.14% (inactive)
same,inhibition,"[11]; measured here: BGB combination, at 0.5 µM",-8.98%
same,inhibition,"[11]; measured here: BGB combination, at 5 µM",10.1%
same,inhibition,"[11]; measured here: cisplatin combination, at 0.5 µM",-20.8%
same,inhibition,"[11]; measured here: cisplatin combination, at 5 µM",21.8%
same,inhibition,[12]; at 0.5 µM,-6.16% (inactive)
same,inhibition,"[12]; cisplatin combination, at 0.5 µM",-21.8%
same,inhibition,"[12]; cisplatin combination, at 5 µM",-12.3%
same,inhibition,"[12]; measured here: BGB IC40 combination 0.05 uM, at 0.05 µM",-42.3%
same,inhibition,"[12]; single agent, at 5 µM",-40.8%
same,inhibition,[13]; at 0.5 µM,-2.53% (inactive)
same,inhibition,"[13]; cisplatin combo, at 5 µM",-21%
same,inhibition,"[13]; measured here: BGB IC40 combination, at 0.05 µM",-28.2%
same,inhibition,"[13]; measured here: combination with cisplatin, at 0.5 µM",2.14%
same,inhibition,"[13]; single agent, at 5 µM",-32.9%
C[C@@H]1COC(Nc2ccc3ncnc(Nc4ccc(OCc5nccs5)c(Cl)c4)c3c2)=N1,AC50,[1],20.9 µM (active)
same,AC50,[2],18.7 µM (active)
same,AC50,[3],16.6 µM (active)
same,AC50,[4],20.9 µM (active)
same,IC50,[14],23.5 µM (active)
CCN1CCC(n2cc(CNc3cc(Cl)c4ncc(C#N)c(Nc5ccc(F)c(Cl)c5)c4c3)nn2)CC1,AC50,[1],18.6 µM (active)
same,AC50,[2],20.9 µM (active)
same,AC50,[3],18.7 µM (active)
same,AC50,[4],23.5 µM (active)
same,AC50,[15],16.6 µM (active)
CC1(C)CCC(c2ccc(Cl)cc2)=C(CN2CCN(c3ccc(C(=O)NS(=O)(=O)c4ccc(N[C@H](CCN5CCOCC5)CSc5ccccc5)c(S(=O)(=O)C(F)(F)F)c4)cc3)CC2)C1,AC50,[1],8.33 µM (active)
same,AC50,[2],18.7 µM (active)
same,AC50,[3],2.09 µM (active)
same,AC50,[4],0.148 µM (active)
same,AC50,[15],0.59 µM (active)
same,AC50,[16],7.42 µM (active)
same,IC50,[14],3.32 µM (active)
same,SSMD,[17],-3.49
same,cell count,[17],6830
same,plate-normalised HSF1 focus index,[17],0.875 (inactive)
same,viability,"[18]; at 0.000305 µM, OCI-C5x cells, with rucaparib 10 µM, 100% = cells with rucaparib alone",37.1% (active)
same,viability,"[18]; at 0.000305 µM, OCI-C5x cells, without rucaparib",78.4% (active)
same,viability,"[18]; at 0.000305 µM, OCI-P5x cells, with rucaparib 20 µM, 100% = cells with rucaparib alone",132% (inactive)
same,viability,"[18]; at 0.000305 µM, OCI-P5x cells, without rucaparib",120% (inactive)
same,viability,"[18]; at 0.00122 µM, OCI-C5x cells, with rucaparib 10 µM, 100% = cells with rucaparib alone",12.7% (active)
same,viability,"[18]; at 0.00122 µM, OCI-C5x cells, without rucaparib",34.9% (active)
same,viability,"[18]; at 0.00122 µM, OCI-P5x cells, with rucaparib 20 µM, 100% = cells with rucaparib alone",118% (inactive)
same,viability,"[18]; at 0.00122 µM, OCI-P5x cells, without rucaparib",106% (inactive)
same,viability,"[18]; at 0.00488 µM, OCI-C5x cells, with rucaparib 10 µM, 100% = cells with rucaparib alone",32.2% (active)
same,viability,"[18]; at 0.00488 µM, OCI-C5x cells, without rucaparib",62.4% (active)
same,viability,"[18]; at 0.00488 µM, OCI-P5x cells, with rucaparib 20 µM, 100% = cells with rucaparib alone",127% (inactive)
same,viability,"[18]; at 0.00488 µM, OCI-P5x cells, without rucaparib",105% (inactive)
same,viability,"[18]; at 0.0195 µM, OCI-C5x cells, with rucaparib 10 µM, 100% = cells with rucaparib alone",19.9% (active)
same,viability,"[18]; at 0.0195 µM, OCI-C5x cells, without rucaparib",46.8% (active)
same,viability,"[18]; at 0.0195 µM, OCI-P5x cells, with rucaparib 20 µM, 100% = cells with rucaparib alone",110% (inactive)
same,viability,"[18]; at 0.0195 µM, OCI-P5x cells, without rucaparib",101% (inactive)
same,viability,"[18]; at 0.0781 µM, OCI-C5x cells, with rucaparib 10 µM, 100% = cells with rucaparib alone",14.8% (active)
same,viability,"[18]; at 0.0781 µM, OCI-C5x cells, without rucaparib",15.9% (active)
same,viability,"[18]; at 0.0781 µM, OCI-P5x cells, with rucaparib 20 µM, 100% = cells with rucaparib alone",110% (inactive)
same,viability,"[18]; at 0.0781 µM, OCI-P5x cells, without rucaparib",102% (inactive)
same,viability,"[18]; at 0.313 µM, OCI-C5x cells, with rucaparib 10 µM, 100% = cells with rucaparib alone",10.6% (active)
same,viability,"[18]; at 0.313 µM, OCI-C5x cells, without rucaparib",18.4% (active)
same,viability,"[18]; at 0.313 µM, OCI-P5x cells, with rucaparib 20 µM, 100% = cells with rucaparib alone",100% (inactive)
same,viability,"[18]; at 0.313 µM, OCI-P5x cells, without rucaparib",92.1% (active)
same,viability,"[18]; at 1.25 µM, OCI-C5x cells, with rucaparib 10 µM, 100% = cells with rucaparib alone",10.8% (active)
same,viability,"[18]; at 1.25 µM, OCI-C5x cells, without rucaparib",15.2% (active)
same,viability,"[18]; at 1.25 µM, OCI-P5x cells, with rucaparib 20 µM, 100% = cells with rucaparib alone",90.1% (active)
same,viability,"[18]; at 1.25 µM, OCI-P5x cells, without rucaparib",88.9% (active)
same,viability,"[18]; at 5 µM, OCI-C5x cells, with rucaparib 10 µM, 100% = cells with rucaparib alone",4.72% (active)
same,viability,"[18]; at 5 µM, OCI-C5x cells, without rucaparib",11.9% (active)
same,viability,"[18]; at 5 µM, OCI-P5x cells, with rucaparib 20 µM, 100% = cells with rucaparib alone",0.895% (active)
same,viability,"[18]; at 5 µM, OCI-P5x cells, without rucaparib",10.5% (active)
CC(C)c1cnn2c(NCc3ccccc3)cc(N[C@@H](CO)[C@H](O)CO)nc12,AC50,[1],0.263 µM (active)
same,AC50,[2],0.418 µM (active)
same,AC50,[3],0.187 µM (active)
same,AC50,[4],0.235 µM (active)
same,AC50,[16],0.417 µM (active)
same,IC50,[14],0.468 µM (active)
CNC(=O)Nc1ccc(-c2nc(N3CC4CCC(C3)O4)c3cnn(C4CCC5(CC4)OCCO5)c3n2)cc1,AC50,[1],0.742 µM (active)
same,AC50,[2],1.87 µM (active)
same,AC50,[3],0.0264 µM (active)
same,AC50,[4],0.332 µM (active)
same,AC50,[16],1.48 µM (active)
same,IC50,[14],1.86 µM (active)
same,fold change,[5]; [19],1.12 (inactive)
same,fold change,[5]; [20],0.588
same,cell count,[5]; [21],3730
same,cell count,[5]; [22],3320
same,z-score,[6]; [23],3.93 (active)
same,z-score,[6]; [24],-1.7
